Assay results as given in PubChem BioAssay (EPA / NIEHS).
Calls of active or inactive are those of the source. The calls were made as follows: active = hit-call score of the fitted dose curve at least 0.9, where 1 is the maximum; inactive = score below 0.9.

Assay: CCTE_Shafer_MEA_acute_spike_number: CCTE's Neural Acute Assay for Total Number of Spikes, Shafer Lab (AID 2284008);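 as to AC50: curve fitted for decrease in spike count so AC50 reflects inhibitors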
Summary of the method: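 Total spike count from 40 min recordings before and during compound exposure (0.03-40 uM), given as per-well percent change. Cortical cultures from rat, DIV 13 or 15, 37 C; adaptive detection threshold 8x rms noise.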

| SMILES | outcome | AC50 |
| --- | --- | --- |
| CCOC(=O)c1ccccc1C(=C1C=C(Br)C(=O)C(Br)=C1)c1cc(Br)c(O)c(Br)c1 | inactive | – |
| CCCCC(CC)COC(=O)c1ccccc1O (centres undefined) | inactive | – |
| Nc1ncn([C@@H]2O[C@H](CO)[C@@H](O)[C@H]2O)c(=O)n1 | – | 7.65 nM (active) |

Assay: CCTE_Shafer_MEA_acute_firing_rate_mean: CCTE's Neural Acute Assay for Mean Firing Rate, Shafer Lab (AID 2284009);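 also: analyzed for loss of signal so actives lower firing rate relative to DMSO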
Summary of the method: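 Percent change in well-mean firing rate was derived from extracellular spikes detected at 8x rms noise (300-5000 Hz band-pass) before and after a 40-min compound exposure. Cultures were primary rat cortical neurons, tested at 0.03-40 uM.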

| SMILES | outcome | AC50 |
| --- | --- | --- |
| CCOC(=O)c1ccccc1C(=C1C=C(Br)C(=O)C(Br)=C1)c1cc(Br)c(O)c(Br)c1 | inactive | – |
| CCCCC(CC)COC(=O)c1ccccc1O (centres undefined) | inactive | – |
| Nc1ncn([C@@H]2O[C@H](CO)[C@@H](O)[C@H]2O)c(=O)n1 | – | 7.63 nM (active) |

Assay: CCTE_Harrill_HTTr_Viability_MCF7: CCTE's 6-hour Cell Viability Assessment for the High-Throughput Transcriptomics (HTTr) Platform, in MCF-7 cells cultured in DMEM + 10% fetal bovine serum, Harrill Lab (AID 2284010)
Summary of the method: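 Cells were dosed with chemicals in an eight-point dilution series, imaged 6 hours later for propidium iodide uptake, and the endpoint was analyzed by bidirectional fitting against DMSO as negative control.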

| SMILES | outcome |
| --- | --- |
| C[C@]12CCC(=O)C=C1CC[C@@H]1[C@@H]2C(=O)C[C@@]2(C)[C@H]1CC[C@]2(O)C(=O)CO | inactive |
| C=CC(=O)NC(C)(C)CS(=O)(=O)O | inactive |
| CCCNC(=O)NS(=O)(=O)c1ccc(Cl)cc1 | inactive |
| Cc1cc(C)c(C)cc1C | inactive |
| CC(=O)[C@H]1[C@H](C#N)C[C@H]2[C@@H]3CC=C4C[C@@H](O)CC[C@]4(C)[C@H]3CC[C@@]21C | inactive |
| C#CC1(O)CC[C@H]2[C@@H]3CCC4=CCCC[C@@H]4[C@H]3CC[C@@]21C (some centres undefined) | inactive |
| Cc1cc(=O)n(-c2ccccc2)n1C | inactive |
| CCOC(=O)N1CCC(=C2c3ccc(Cl)cc3CCc3cccnc32)CC1 | inactive |
| CC(=O)[C@@]1(O)CC[C@H]2[C@@H]3C[C@H](C)C4=CC(=O)C=C[C@]4(C)[C@@]3(F)[C@@H](O)C[C@@]21C | inactive |
| c1c[nH]cn1 | inactive |
| O=C(O)c1ccccc1Nc1cccc(C(F)(F)F)c1 | inactive |
| CCCCOCCOC(=O)COc1nc(Cl)c(Cl)cc1Cl | inactive |
| Cc1cccc(N(C)C(=S)Oc2ccc3ccccc3c2)c1 | inactive |
| Nc1ccc(N=Nc2ccccc2)c(N)n1 | inactive |
| CC(=O)NS(=O)(=O)c1ccc(N)cc1 | inactive |
| O=C(Nc1ccccc1)c1ccccc1O | inactive |
| C1=Cc2ccccc2C1 | inactive |

| SMILES | outcome |
| --- | --- |
| CN(C)c1ccc(N=Nc2ccccc2C(=O)O)cc1 | inactive |
| CCOC(=O)c1ccccc1C(=C1C=C(Br)C(=O)C(Br)=C1)c1cc(Br)c(O)c(Br)c1 | inactive |
| CCCCC(CC)COC(=O)c1ccccc1O (centres undefined) | inactive |
| CCCCCCCCCCCCCCCC(=O)OCC | inactive |
| Cc1ccccc1C | inactive |
| CC(=O)OC(C)C | inactive |
| O=c1[nH]c(=O)c2[nH]c(=O)[nH]c2[nH]1 | inactive |
| Nc1ncn([C@@H]2O[C@H](CO)[C@@H](O)[C@H]2O)c(=O)n1 | inactive |
| [Cl][Nd]([Cl])[Cl] | inactive |
| c1ccc2c(c1)ccc1cc3c(ccc4ccccc43)cc12 | inactive |
| O=c1c2ccccc2oc2ccccc12 | inactive |
| Cc1c(C)c([N+](=O)[O-])c(C(C)(C)C)c([N+](=O)[O-])c1C | inactive |
| CC(=O)Nc1nnc(S(N)(=O)=O)s1 | inactive |
| CC1(C)O[C@@H]2C[C@H]3[C@@H]4C[C@H](F)C5=CC(=O)CC[C@]5(C)[C@H]4[C@@H](O)C[C@]3(C)[C@]2(C(=O)CO)O1 | inactive |
| CCCOC(=O)CCCCC(=O)OCCC | inactive |
| C=C(C)[C@H]1CC=C(C)CC1 | inactive |
